Experimental data: PubChem BioAssay (NCI)
Several values for one entry are separate records, joined by “and”; a condition that tells them apart may be missing. Equal entries are not always repeated. Compounds without any hit were thinned out: in the full panel of roughly 83,000, 20% have a hit.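 48-hour exposure, single concentration, 96-well plates; percent growth endpoint where 0 means no net growth. Active: below 10.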 Values without a mark were called inactive. Activity calls are given as the source filed them.

The compounds below were run on MDA-MB-468 breast (assay: NCI-60 one-dose screen, 48 h (100 = growth as untreated, 0 = no growth, -100 = all killed)). Settings: 10 µM unless noted.
For `Oc1c(Cl)cc(Cl)c2cccnc12`, the growth was 61% and 42.6%. `CC(=O)Nc1ccc([I+]c2ccc([N+](=O)[O-])cc2)cc1` was tested, and the growth was 41.7%. In the case of `O=C(CNC(=O)OCc1ccccc1)NCC(=O)Oc1ccc([N+](=O)[O-])cc1`, the growth is reported as 106%. Compound `O=C(Nc1cccc(-n2cc(-c3ccncc3)c(-c3ccc(O)c(Cl)c3)n2)c1)Nc1ccc(Cl)c(C(F)(F)F)c1` has a growth of 10%. With `Clc1ccc(I)c2ccccc12` the growth was 107%. In the case of `CSc1ccc(C(=NNS(=O)(=O)c2ccc(C)cc2)c2ccc(Cl)cc2)cc1`, the growth is reported as 112%. Compound `COc1cc(/C=C/c2cc(/C=C/c3ccc(O)c(OC)c3)n(-c3ccccc3)c(=O)n2)ccc1O` has a growth of 63%. With `CC1(C)COC(=S)N1` the growth was 99.5%. Compound `c1c2c(cc3c1OCO3)Cc1cc3c(cc1Cc1cc4c(cc1C2)OCO4)OCO3` has a growth of 106%. Work on `COc1cc(/C=C/C(=O)c2ccc(F)cc2)ccc1Oc1nc(NCCO)nc(N2CCOCC2)n1` yielded a growth of 77.2%. `COc1ccc(-c2ccc(-c3ccc(C(=N)N)c(F)c3)s2)cc1` was tested, and the growth was -78.7% (active). For `COc1cc2cc(Oc3ccc(NC(=O)Nc4ccc(F)c(C(F)(F)F)c4)cc3)c(C)nc2cc1OCCN(C)C`, the growth was 93.4%. In the case of `COc1cc2c(cc1OC)-c1ccc3cc4c(cc3c1N(CCCN(C)C)C2)OCO4`, the growth is reported as 22.3%. With `CCOC(=O)Nc1ccc2c(c1)/C(=N\NC(N)=S)c1ccccc1-2` the growth was 55.3% and 75.3%. For `Cc1ccc(/C=N\NC(=O)c2[nH]c3ccc(F)cc3c2-c2ccccc2)cc1`, the growth was -14.5% (active). `O=C(Nc1ccccc1)c1ccco1` was tested, and the growth was 103%. Work on `C=CCn1c(SCC(=O)Nc2ccc(C(=O)/C=C/c3cc(OC)c(OC)c(OC)c3)cc2)nnc1-c1cc(-c2ccc(Cl)cc2)nc2ccccc12` yielded a growth of 108%. `C=CCOc1ccc2c(c1)CC[C@@H]1[C@@H]2CC[C@]2(C)C(=O)/C(=N/O)C[C@@H]12` showed a growth of 60.8%. In the case of `O=C(N(c1ccccc1)c1ccccc1)n1ccc2nc(Cl)nc(Cl)c21`, the growth is reported as -0.952% (active). `O=c1nc2oc3ccc4ccccc4c3cc-2s1` was tested, and the growth was -3.68% (active). `CCOC(=O)CCC(=O)P(=O)(O)O` showed a growth of 114%. In the case of `CC1(C)CCC(S(=O)(=O)c2ccc3c(c2)/C(=N\O)c2cc(S(=O)(=O)N4CCN(c5ccc(F)cc5O)CC4)ccc2-3)CC1`, the growth is reported as -82.5% (active). `CC(=O)N1N=C(c2ccc(Cl)cc2)CC1c1sc(Cl)nc1Cl` (stereo not given) gave a growth of 74.9%. With `COc1cc(C(=O)Nc2cc3c(cc2Oc2cc(C)cc(C)c2)C(=O)N(C)[C@@H](CC(=O)N(C)O)C(=O)N3)c(Br)c(OC)c1OC` the growth was -41.6% (active). For `COc1cc(/C=C\c2cc(/C=C\c3ccc(O)c(OC)c3)n(C(=O)CNc3ccc(Cl)cc3)n2)ccc1O`, the growth was 1.63% (active). With `O=C(CCl)Nc1cc(O)c2c(c1)C(=O)c1cccc(O)c1C2=O` the growth was -55.1% (active). Compound `CCC(O)CC(CC)CO` (stereo not given) has a growth of 113%. Compound `CNC(=O)c1cn2c3c(c(N4CCN(C)CC4)c(F)cc3c1=O)OC[C@@H]2C` has a growth of 97.7%. Compound `CC(=O)Nc1nc(C)c(C(=O)N/N=C/N2CCOCC2)s1` has a growth of 116%. `COC(=O)/C=C\C(=O)OC` gave a growth of 112%. `C=C(C)C(=O)O[C@H]1C[C@@]2(C)OC(=CC2=O)[C@H](C)[C@H](O)[C@H]2OC(=O)C(=C)[C@@H]21` showed a growth of 24.7%. For `COc1ccccc1-c1ccc2nc(NC(=O)Nc3cc(C(F)(F)F)cc(C(F)(F)F)c3)sc2c1`, the growth was -8.23% (active). Compound `CCn1c(SCC(=O)Nc2cccc(C(=O)/C=C/c3ccc(Br)cc3)c2)nc2ccccc2c1=O` has a growth of 86.6%. Work on `COc1ccc(/C(N)=N/C(N)=N/c2nc3ccccc3s2)cc1` yielded a growth of 24.3%. Work on `COc1ccc(CN(c2ccc(C)cc2)C2OC(=O)c3ccccc32)cc1OC` (stereo not given) yielded a growth of 90.2%. With `N#CC(C#N)=C/C=C/c1cccc([N+](=O)[O-])c1` the growth was -56.4% (active) and -30.4% (active). With `c1ccc(COCC[P+](c2ccccc2)(c2ccccc2)c2ccccc2)cc1` the growth was -10.4% (active). `CCN1CCC[C@H]1c1cc(O)c2c(c1OC)C[C@H]1C[C@H]3[C@H](N)C(=O)C(C(N)=O)=C(O)[C@@]3(O)C(=O)C1=C2O` was tested, and the growth was -18.7% (active). Work on `COc1ccc(C(=O)CSc2nccc(Nc3ccc(C(=O)O)cc3)n2)cc1` yielded a growth of 104%. Compound `CC1CC=CCC1C1OCC(C)(C)CO1` (stereo not given) has a growth of 105%.
